Measurements reported in the supplement of paper PMC10849652.
Targets with a hit are over-represented here; the source holds about 7,900 in all. About 0.6% of all pairs of compound and target were hits.

Columns and labels:
Assay in all cases: log2 fold change, soluble protein after heating vs DMSO (PISA); higher = thermal stabilisation; K562 cells, 10 uM, 30 min; active = over 0.2 and 3.5 SD of the protein, either way, in both replicates (recomputed)
[1] = compound: C1=CC=C(C=C1)[C@H](COC2=CC3=C(C=C2)NC(=O)N3)NC(=O)C4=CC=CN(C4=O)CC5=CC(=C(C=C5)F)F
Method in brief: (§1)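 Values are thermal stability changes relative to control samples and are taken from duplicates. They are stated as log2 fold changes. Before quantification by TMTpro 16plex LC-MS/MS with equalised channel sums, K562 cells at 2×10^6 cells/mL were treated with 10 μM compound for 30 min, heated in aliquots for 3 min across 48°C-58°C, pooled, extracted in PBS with 0.5% NP-40 at 4°C, and centrifuged at 21,000xg for 90 min to give the soluble supernatant.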

[2] = compound: CC1=C(SC2=C1C(=N[C@H](C3=NN=C(N32)C)CC(=O)N)C4=CC=C(C=C4)Cl)C
Method in brief: as §1

[3] = compound: CC1=C2C(=CC=C1)N=C(N(C2=O)C3=CC=CC=C3C)CN4C=NC5=C(N=CN=C54)N
Method in brief: as §1

[4] = compound: Cc1sc2c(c1C)C(c1ccc(Cl)cc1)=N[C@@H](CC(=O)OC(C)(C)C)c1nnc(C)n1-2
Method in brief: as §1

[5] = compound: c1ccc([C@@H]2C[C@H]2NC2CCNCC2)cc1
Method in brief: as §1

Sequence of UniProt Q6UX04 (Q6UX04 whole entry, looked up): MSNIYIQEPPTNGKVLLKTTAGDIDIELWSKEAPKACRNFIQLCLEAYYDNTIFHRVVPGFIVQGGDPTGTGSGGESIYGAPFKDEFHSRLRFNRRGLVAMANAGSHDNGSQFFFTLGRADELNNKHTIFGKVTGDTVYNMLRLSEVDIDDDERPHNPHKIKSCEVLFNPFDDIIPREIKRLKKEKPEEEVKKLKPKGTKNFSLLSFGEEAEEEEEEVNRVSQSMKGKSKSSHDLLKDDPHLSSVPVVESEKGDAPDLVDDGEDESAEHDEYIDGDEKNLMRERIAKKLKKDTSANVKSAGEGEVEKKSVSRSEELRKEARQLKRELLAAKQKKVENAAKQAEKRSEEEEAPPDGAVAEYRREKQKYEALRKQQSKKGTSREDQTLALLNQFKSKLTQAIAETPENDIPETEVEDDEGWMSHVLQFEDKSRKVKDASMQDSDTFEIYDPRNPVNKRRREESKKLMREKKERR
Sequence of UniProt P41091 (P41091 whole entry, looked up): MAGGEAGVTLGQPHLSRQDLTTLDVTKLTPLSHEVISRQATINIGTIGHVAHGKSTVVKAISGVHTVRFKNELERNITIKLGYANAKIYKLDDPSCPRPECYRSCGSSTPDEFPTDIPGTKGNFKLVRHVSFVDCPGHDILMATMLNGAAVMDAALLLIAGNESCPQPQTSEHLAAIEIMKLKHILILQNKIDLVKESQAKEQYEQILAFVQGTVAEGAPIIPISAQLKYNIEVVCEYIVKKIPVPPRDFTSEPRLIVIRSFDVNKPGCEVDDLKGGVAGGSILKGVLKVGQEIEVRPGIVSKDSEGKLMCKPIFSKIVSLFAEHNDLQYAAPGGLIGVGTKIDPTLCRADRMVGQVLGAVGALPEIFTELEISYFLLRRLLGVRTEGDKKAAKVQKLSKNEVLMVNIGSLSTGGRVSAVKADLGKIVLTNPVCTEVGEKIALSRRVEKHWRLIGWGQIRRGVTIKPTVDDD
Sequence of UniProt Q5QJE6 (Q5QJE6 whole entry, looked up): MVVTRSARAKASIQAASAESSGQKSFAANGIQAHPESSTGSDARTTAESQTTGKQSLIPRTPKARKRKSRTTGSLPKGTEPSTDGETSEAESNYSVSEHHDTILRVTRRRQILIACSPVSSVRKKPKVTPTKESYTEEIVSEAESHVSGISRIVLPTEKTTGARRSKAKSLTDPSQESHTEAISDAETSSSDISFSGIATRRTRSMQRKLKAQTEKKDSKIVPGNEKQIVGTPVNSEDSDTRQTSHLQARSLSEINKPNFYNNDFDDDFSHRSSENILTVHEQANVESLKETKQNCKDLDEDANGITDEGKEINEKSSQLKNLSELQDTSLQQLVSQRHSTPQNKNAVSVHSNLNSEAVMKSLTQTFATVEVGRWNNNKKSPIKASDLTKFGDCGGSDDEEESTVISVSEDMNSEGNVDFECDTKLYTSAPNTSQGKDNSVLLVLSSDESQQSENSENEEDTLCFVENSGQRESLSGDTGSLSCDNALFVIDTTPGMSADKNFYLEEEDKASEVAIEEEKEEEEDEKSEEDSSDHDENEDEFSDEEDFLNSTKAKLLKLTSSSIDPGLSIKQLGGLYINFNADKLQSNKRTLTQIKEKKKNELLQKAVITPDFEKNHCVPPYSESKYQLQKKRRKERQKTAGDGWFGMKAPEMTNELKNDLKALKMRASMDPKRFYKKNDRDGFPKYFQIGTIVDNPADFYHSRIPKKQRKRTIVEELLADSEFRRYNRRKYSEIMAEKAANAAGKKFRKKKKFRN
Sequence of UniProt Q9UJU6 (Q9UJU6 whole entry, looked up): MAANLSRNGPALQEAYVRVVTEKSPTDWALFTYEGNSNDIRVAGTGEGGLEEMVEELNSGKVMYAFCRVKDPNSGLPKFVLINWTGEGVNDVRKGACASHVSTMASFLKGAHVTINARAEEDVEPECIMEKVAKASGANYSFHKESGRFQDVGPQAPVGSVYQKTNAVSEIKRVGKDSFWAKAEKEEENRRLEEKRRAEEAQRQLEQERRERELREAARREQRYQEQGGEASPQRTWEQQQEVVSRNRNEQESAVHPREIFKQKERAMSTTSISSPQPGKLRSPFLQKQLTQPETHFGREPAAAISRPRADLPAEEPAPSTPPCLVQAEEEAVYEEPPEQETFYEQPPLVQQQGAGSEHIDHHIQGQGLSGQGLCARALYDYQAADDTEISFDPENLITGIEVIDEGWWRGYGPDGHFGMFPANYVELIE
Sequence of UniProt P35222 (P35222 whole entry, looked up): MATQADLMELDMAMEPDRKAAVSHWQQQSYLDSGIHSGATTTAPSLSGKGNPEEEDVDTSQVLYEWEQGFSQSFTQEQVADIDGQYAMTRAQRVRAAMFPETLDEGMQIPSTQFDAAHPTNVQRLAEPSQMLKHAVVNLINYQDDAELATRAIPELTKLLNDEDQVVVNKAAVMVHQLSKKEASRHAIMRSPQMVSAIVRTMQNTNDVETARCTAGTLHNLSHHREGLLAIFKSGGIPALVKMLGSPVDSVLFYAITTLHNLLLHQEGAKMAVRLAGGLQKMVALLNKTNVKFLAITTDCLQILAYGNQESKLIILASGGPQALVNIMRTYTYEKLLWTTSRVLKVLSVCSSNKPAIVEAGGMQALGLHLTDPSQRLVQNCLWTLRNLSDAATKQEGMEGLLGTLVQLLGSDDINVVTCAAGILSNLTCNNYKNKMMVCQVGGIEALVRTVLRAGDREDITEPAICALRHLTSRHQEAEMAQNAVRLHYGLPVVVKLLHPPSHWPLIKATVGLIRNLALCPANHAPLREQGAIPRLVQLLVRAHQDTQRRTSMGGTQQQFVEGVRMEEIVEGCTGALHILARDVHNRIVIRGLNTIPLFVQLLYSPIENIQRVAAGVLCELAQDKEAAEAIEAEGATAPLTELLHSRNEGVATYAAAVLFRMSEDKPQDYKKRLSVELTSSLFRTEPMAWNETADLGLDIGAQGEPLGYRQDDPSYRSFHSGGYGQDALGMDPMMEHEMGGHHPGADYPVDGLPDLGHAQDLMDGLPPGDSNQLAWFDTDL
Sequence of UniProt Q9UER7 (Q9UER7 whole entry, looked up): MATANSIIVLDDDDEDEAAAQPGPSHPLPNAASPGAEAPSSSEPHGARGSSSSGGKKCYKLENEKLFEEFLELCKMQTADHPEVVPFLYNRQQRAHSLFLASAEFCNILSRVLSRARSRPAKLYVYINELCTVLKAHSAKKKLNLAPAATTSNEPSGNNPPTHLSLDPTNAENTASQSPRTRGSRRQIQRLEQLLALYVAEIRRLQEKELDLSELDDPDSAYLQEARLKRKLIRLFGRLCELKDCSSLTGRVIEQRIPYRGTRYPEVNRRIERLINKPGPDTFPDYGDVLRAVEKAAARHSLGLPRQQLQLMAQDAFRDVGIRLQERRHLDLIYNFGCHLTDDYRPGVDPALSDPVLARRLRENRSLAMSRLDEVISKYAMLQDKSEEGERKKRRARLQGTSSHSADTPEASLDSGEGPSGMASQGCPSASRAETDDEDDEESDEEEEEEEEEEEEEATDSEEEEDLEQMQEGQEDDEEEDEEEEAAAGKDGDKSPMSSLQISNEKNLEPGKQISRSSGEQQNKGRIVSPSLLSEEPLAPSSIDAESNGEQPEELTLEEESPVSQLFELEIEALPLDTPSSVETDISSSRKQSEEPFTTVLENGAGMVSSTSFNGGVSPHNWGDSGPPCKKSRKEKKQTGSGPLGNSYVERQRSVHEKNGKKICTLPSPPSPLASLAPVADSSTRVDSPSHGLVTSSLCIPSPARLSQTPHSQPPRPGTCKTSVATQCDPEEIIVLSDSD
Sequence of UniProt Q96PV7 (Q96PV7 whole entry, looked up): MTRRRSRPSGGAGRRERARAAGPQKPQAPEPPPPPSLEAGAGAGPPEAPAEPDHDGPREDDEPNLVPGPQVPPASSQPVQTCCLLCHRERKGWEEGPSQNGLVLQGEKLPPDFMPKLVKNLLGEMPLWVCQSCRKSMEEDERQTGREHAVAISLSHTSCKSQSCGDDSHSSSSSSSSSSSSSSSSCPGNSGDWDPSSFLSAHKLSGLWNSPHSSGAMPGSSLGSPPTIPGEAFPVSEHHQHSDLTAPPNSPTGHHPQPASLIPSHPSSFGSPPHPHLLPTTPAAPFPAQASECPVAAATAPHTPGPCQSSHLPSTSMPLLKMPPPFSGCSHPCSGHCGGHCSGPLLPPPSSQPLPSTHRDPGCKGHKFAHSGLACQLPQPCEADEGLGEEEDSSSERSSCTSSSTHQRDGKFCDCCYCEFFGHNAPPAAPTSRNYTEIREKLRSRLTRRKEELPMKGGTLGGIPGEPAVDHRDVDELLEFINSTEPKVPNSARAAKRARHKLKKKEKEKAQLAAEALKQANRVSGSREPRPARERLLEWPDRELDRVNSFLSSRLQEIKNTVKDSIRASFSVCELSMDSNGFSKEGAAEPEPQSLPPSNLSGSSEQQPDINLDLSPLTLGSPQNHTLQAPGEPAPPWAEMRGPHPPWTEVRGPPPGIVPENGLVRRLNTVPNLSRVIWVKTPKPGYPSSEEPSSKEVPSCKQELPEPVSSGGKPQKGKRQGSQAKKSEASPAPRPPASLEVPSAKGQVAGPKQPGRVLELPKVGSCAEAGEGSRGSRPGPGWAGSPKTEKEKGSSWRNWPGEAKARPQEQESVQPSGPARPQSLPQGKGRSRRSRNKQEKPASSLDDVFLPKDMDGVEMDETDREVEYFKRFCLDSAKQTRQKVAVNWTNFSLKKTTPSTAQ
Sequence of UniProt Q9NV06 (Q9NV06 whole entry, looked up): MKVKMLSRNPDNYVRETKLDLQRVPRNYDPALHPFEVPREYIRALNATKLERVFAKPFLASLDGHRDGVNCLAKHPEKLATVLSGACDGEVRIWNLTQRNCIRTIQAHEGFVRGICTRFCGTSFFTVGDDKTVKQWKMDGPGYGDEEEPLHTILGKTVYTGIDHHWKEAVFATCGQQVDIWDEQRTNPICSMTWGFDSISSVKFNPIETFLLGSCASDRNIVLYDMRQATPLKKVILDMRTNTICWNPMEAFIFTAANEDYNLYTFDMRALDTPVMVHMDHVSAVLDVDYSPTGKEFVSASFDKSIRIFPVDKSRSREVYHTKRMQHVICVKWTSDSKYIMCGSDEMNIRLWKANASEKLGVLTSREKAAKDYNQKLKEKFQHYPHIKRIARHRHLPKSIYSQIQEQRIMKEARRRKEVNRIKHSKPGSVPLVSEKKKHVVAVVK

Target	log2 fold change [1]	log2 fold change [2]	log2 fold change [3]	log2 fold change [4]	log2 fold change [5]
DNAH11 (UniProt Q96DT5)	0.047 (inactive)	-0.387 (inactive)	0.089 (inactive)	-0.021 (inactive)	0.092 (inactive)
EEF1AKNMT (UniProt Q8N6R0)	-0.146 (inactive)	0.049 (inactive)	0.121 (inactive)	0.028 (inactive)	-0.063 (inactive)
DBN1 isoform 3 (UniProt Q16643)	0.049 (inactive)	0.019 (inactive)	-0.027 (inactive)	0.044 (inactive)	0.004 (inactive)
DNAJC7 (UniProt Q99615)	-0.045 (inactive)	0.043 (inactive)	0.072 (inactive)	-0.013 (inactive)	0 (inactive)
CTNNB1 (UniProt P35222)	-0.039 (inactive)	0.101 (inactive)	0.312 (inactive)	-0.062 (inactive)	-0.149 (inactive)
DCTPP1 (UniProt Q9H773)	0.022 (inactive)	0.029 (inactive)	-0.015 (inactive)	-0.043 (inactive)	0.009 (inactive)
EIF3J (UniProt O75822)	-0.034 (inactive)	0.025 (inactive)	-0.004 (inactive)	-0.041 (inactive)	-0.035 (inactive)
DHRS3 (UniProt O75911)	0.007 (inactive)	0.068 (inactive)	0.057 (inactive)	0.017 (inactive)	-0.024 (inactive)
DCAF13 (UniProt Q9NV06)	0.105 (inactive)	-0.221 (inactive)	-0.152 (inactive)	0.128 (inactive)	0 (inactive)
DNAJB1 (UniProt M0R128)	-0.843 (active)	0.006 (inactive)	0.106 (inactive)	0.078 (inactive)	0.061 (inactive)
DAXX (UniProt Q9UER7)	0.166 (inactive)	0.178 (inactive)	0.197 (inactive)	0.017 (inactive)	-0.101 (inactive)
F5 (UniProt P12259)	-0.025 (inactive)	-0.091 (inactive)	0.003 (inactive)	0.077 (inactive)	0.014 (inactive)
DPP8 (UniProt Q6V1X1)	-0.112 (inactive)	0.029 (inactive)	0.145 (inactive)	-0.033 (inactive)	0.005 (inactive)
DTYMK (UniProt P23919)	-0.064 (inactive)	0.082 (inactive)	-0.02 (inactive)	-0.003 (inactive)	-0.014 (inactive)
DFFB (UniProt O76075)	-0.027 (inactive)	0.099 (inactive)	0.048 (inactive)	0.202 (inactive)	0.049 (inactive)
FAAP100 (UniProt Q0VG06)	-0.243 (inactive)	0.078 (inactive)	0.017 (inactive)	-0.073 (inactive)	0.067 (inactive)
EEF1B2 (UniProt P24534)	-0.037 (inactive)	-0.002 (inactive)	0.036 (inactive)	0.026 (inactive)	-0.034 (inactive)
EIF4G1 isoform 8 (UniProt Q04637)	-0.074 (inactive)	-0.016 (inactive)	-0.036 (inactive)	0.135 (inactive)	-0.002 (inactive)
CWC27 (UniProt Q6UX04)	-0.039 (inactive)	0.097 (inactive)	0.103 (inactive)	-0.03 (inactive)	-0.001 (inactive)
CTSH (UniProt P09668)	0 (inactive)	-0.046 (inactive)	-0.038 (inactive)	-0.035 (inactive)	0.055 (inactive)
DDB1 isoform 2 (UniProt Q16531)	0.028 (inactive)	–	–	–	–
FAF2 (UniProt Q96CS3)	0.002 (inactive)	0.025 (inactive)	0.067 (inactive)	-0.012 (inactive)	-0.017 (inactive)
DYNC1LI2 (UniProt O43237)	-0.04 (inactive)	-0.071 (inactive)	0.035 (inactive)	-0.028 (inactive)	0.013 (inactive)
DBNL isoform 3 (UniProt Q9UJU6)	-0.096 (inactive)	0.002 (inactive)	0.045 (inactive)	0.029 (inactive)	0.01 (inactive)
DNTTIP2 (UniProt Q5QJE6)	-0.068 (inactive)	-0.117 (inactive)	-0.021 (inactive)	0.087 (inactive)	0.132 (inactive)
DHPS (UniProt M0R1T2)	-0.155 (inactive)	–	–	–	–
CTSA (UniProt P10619)	0.004 (inactive)	-0.063 (inactive)	-0.034 (inactive)	-0.018 (inactive)	0.03 (inactive)
DNAJC24 (UniProt Q6P3W2)	0.05 (inactive)	0.072 (inactive)	0.025 (inactive)	-0.002 (inactive)	0.054 (inactive)

Target	log2 fold change [1]	log2 fold change [2]	log2 fold change [3]	log2 fold change [4]	log2 fold change [5]
EPHX2 (UniProt E5RI53)	-0.024 (inactive)	–	–	–	–
EXOC1 (UniProt Q9NV70)	-0.095 (inactive)	0.021 (inactive)	0.121 (inactive)	0.027 (inactive)	-0.075 (inactive)
DYRK1A isoform 2 (UniProt Q13627)	-0.062 (inactive)	0.059 (inactive)	0.085 (inactive)	0.026 (inactive)	0.011 (inactive)
DHCR24 (UniProt Q15392)	0.099 (inactive)	-0.035 (inactive)	0.14 (inactive)	0.036 (inactive)	-0.012 (inactive)
EIF4E isoform 2 (UniProt P06730)	0.029 (inactive)	-0.026 (inactive)	-0.002 (inactive)	-0.144 (inactive)	0.009 (inactive)
DBT (UniProt P11182)	-0.003 (inactive)	-0.004 (inactive)	0.012 (inactive)	0.062 (inactive)	0.007 (inactive)
EMD (UniProt P50402)	0.016 (inactive)	0.022 (inactive)	0.059 (inactive)	0.058 (inactive)	0.031 (inactive)
EBNA1BP2 (UniProt Q99848)	0.118 (inactive)	-0.378 (inactive)	-0.269 (inactive)	0.306 (inactive)	-0.045 (inactive)
FAM193B (UniProt Q96PV7)	-0.115 (inactive)	0.011 (inactive)	-0.103 (inactive)	0.273 (inactive)	-0.115 (inactive)
EXOC6 (UniProt Q8TAG9)	-0.088 (inactive)	-0.006 (inactive)	0.072 (inactive)	0.031 (inactive)	-0.069 (inactive)
ELOVL1 (UniProt Q9BW60)	-0.16 (inactive)	0.145 (inactive)	0.045 (inactive)	-0.134 (inactive)	-0.05 (inactive)
ESS2 (UniProt Q96DF8)	0.04 (inactive)	-0.06 (inactive)	-0.096 (inactive)	0.018 (inactive)	0.075 (inactive)
EDEM2 (UniProt Q9BV94)	0.194 (inactive)	0.042 (inactive)	0.013 (inactive)	-0.046 (inactive)	0.012 (inactive)
FAM50A (UniProt Q14320)	-0.026 (inactive)	0.032 (inactive)	0.033 (inactive)	-0.025 (inactive)	0.007 (inactive)
EIF2AK1 (UniProt Q9BQI3)	0.025 (inactive)	-0.036 (inactive)	-0.051 (inactive)	0.025 (inactive)	0.018 (inactive)
DCTN1 isoform 4 (UniProt Q14203)	-0.052 (inactive)	-0.021 (inactive)	0.096 (inactive)	0.044 (inactive)	-0.008 (inactive)
DIP2A (UniProt Q14689)	-0.03 (inactive)	0.042 (inactive)	-0.149 (inactive)	0.019 (inactive)	-0.078 (inactive)
DOCK8 (UniProt Q8NF50)	0.096 (inactive)	-0.223 (inactive)	-0.01 (inactive)	0.152 (inactive)	-0.087 (inactive)
DTWD1 (UniProt Q8N5C7)	-0.051 (inactive)	-0.011 (inactive)	0.152 (inactive)	-0.056 (inactive)	0.07 (inactive)
CYBA (UniProt P13498)	0.007 (inactive)	0.034 (inactive)	-0.013 (inactive)	0.027 (inactive)	0.031 (inactive)
DTWD2 (UniProt Q8NBA8)	-0.011 (inactive)	0.125 (inactive)	0.064 (inactive)	0.043 (inactive)	-0.036 (inactive)
EPHX2 (UniProt P34913)	-0.015 (inactive)	0.091 (inactive)	0.052 (inactive)	0.143 (inactive)	-0.002 (inactive)
EEF1G isoform 2 (UniProt P26641)	-0.068 (inactive)	0.005 (inactive)	-0.049 (inactive)	-0.001 (inactive)	-0.006 (inactive)
EIF2S3 (UniProt P41091)	0.008 (inactive)	-0.023 (inactive)	-0.017 (inactive)	0.054 (inactive)	-0.002 (inactive)
ECPAS (UniProt Q5VYK3)	-0.127 (inactive)	0.047 (inactive)	0.112 (inactive)	-0.032 (inactive)	-0.01 (inactive)
CUEDC2 (UniProt Q9H467)	0.036 (inactive)	0.047 (inactive)	0.038 (inactive)	0.01 (inactive)	-0.022 (inactive)
DOLPP1 (UniProt Q86YN1)	-0.028 (inactive)	0.02 (inactive)	-0.107 (inactive)	0.062 (inactive)	0.153 (inactive)
